Screening results (PubChem)
DT40 TDP1 no CPT: qHTS for Inhibitors of human tyrosyl-DNA phosphodiesterase 1 (TDP1): qHTS in cells in absence of CPT; DT40 Tdp1-/- hTDP1 cells, no CPT, ATP luminescence, 48 h; Potency, µM (top dose mostly 46.2 µM), inactives show at the highest dose activity change, negative = growth inhibition, most hits filed as inhibitors; actives 15% (n = 420,000); AID 686978, 2013; also: potency is read from the fitted curve at half-maximal effect; nearly all actives have a fitted effect of over 55% in size
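Seeded 400 DT40-hTDP1 cells/well (vehicle DMSO, no 20 nM CPT); pinned compounds; ≥48 hr at 37 °C; CellTiter-Glo luminescence as viability measure.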
HT1080 IDH1KD tx: kills HT-1080 cells with IDH1 knockdown; HT-1080 IDH1 knockdown viability, ATP luminescence, 48 h; actives 2% (n = 360,000); Potency, µM (highest dose often 46.1 µM), inactives show at the top dose activity, negative = toxicity, most hits filed as cytotoxic; AID 686971;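 also: potency is read from the fitted curve at half-maximal effect; 0% = DMSO wells and -100% = cell-free medium wells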
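% activity derives from luminescence (CellTiter-Glo), normalised to DMSO and no-cell wells. HT-1080-IDH1KD cells, 750/well, had 48 h compound exposure at 37 °C.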
IL-1B inflam inh: inhibitors of inflammasome signaling (IL-1 beta secretion); THP-1 LPS/ATP IL-1B secretion, AlphaLISA, 16 h; active compounds read low; activity change, % at 57.5 µM; actives 4.7% (n = 360,000); AID 743279; in the data active = activity change below about -50%; inconclusive = mostly about -30% to -49%
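THP-1 cells pretreated 1 hr with compounds (up to 57.5 uM final), then stimulated with LPS (250 ng/mL final) plus ATP (1.25 mM final); secreted IL-1B measured by AlphaLISA after 16 hr, decreased signal indicating inhibition.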
HT1080-NT tox: kills 2HG-producing HT-1080-NT fibrosarcoma cells. HT-1080-NT fibrosarcoma viability, CellTiter-Glo ATP luminescence, 48 h. actives 1.6% (n = 360,000). Potency, µM (titrated, usually from 46.1 µM), inactives show at the highest dose activity, negative = less viability, most hits filed as cytotoxic;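 also: NT is the 2HG producing partner of a matched IDH1 knockdown line; potency is read from the fitted curve at half-maximal effect; 0% = DMSO-treated cells and -100% = media-only wells without cells; nearly all actives have a fitted effect of over 55% in size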
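HT-1080-NT fibrosarcoma cells (2HG-overproducing), 750 cells/well in RPMI with 5% FBS, dosed after 2 h and incubated 48 h at 37C. CellTiter-Glo luminescence normalized to DMSO and no-cell wells; concentration-response curves fitted and classed.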
DT40 TDP1 CPT: growth inhibition of DT40 Tdp1-/-;hTDP1 cells with camptothecin (screen for TDP1 inhibitors) | chicken DT40 Tdp1-/-;hTDP1 cells + 20 nM CPT, ATP luminescence, 48 h | Potency, µM (highest dose often 46.2 µM), for inactives: at the top dose activity change, negative = growth inhibition, actives largely listed as inhibitors | actives 12% (n = 420,000); also: potency is read from the fitted curve at half-maximal effect; nearly all actives have a fitted effect of over 55% in size
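Cell growth measured by CellTiter-Glo luminescence after a minimum 48 h, 37 C compound exposure with 20 nM CPT in Tdp1-knockout DT40 cells stably expressing hTDP1, seeded 400/well; qHTS titration format.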
* = called active by the depositor; [ ] = remark or other dose. Most compounds without a hit are left out; they make up all but 19% or so of the library. Unless noted, calls follow the shape of the dose curve; as a rule, active = well fitted curve in the direction sought with a large enough effect; inconclusive = small, poorly fitted or top-dose-only effect, or another doubt; inactive = no such curve, though single readings can be large; an effect the other way counts as inactive or inconclusive. Unless noted, % is scaled to controls: 0 for no effect and ±100 for the full control effect.

How did CNc1cc(C(=O)O)nc2ccccc12 do in these assays?
DT40 TDP1 no CPT: 1.12µM*; DT40 TDP1 CPT: 0.891µM*

Results for N#CC(C#N)=Cc1cc2ccccc2nc1N1CCCCC1 ?
DT40 TDP1 no CPT: 20.6µM*; HT1080 IDH1KD tx: -3.6%; IL-1B inflam inh: -103.6*; HT1080-NT tox: -6.6%; DT40 TDP1 CPT: 20.6µM*

How did C=CCNS(=O)(=O)c1nc(C)c(Cl)c(C)c1C#N do in these assays?
DT40 TDP1 no CPT: -0.9%; HT1080 IDH1KD tx: 6.4%; IL-1B inflam inh: -17.9; HT1080-NT tox: 6.8%; DT40 TDP1 CPT: -1.0%

What do the screens show for `O=C(CC(=O)NCc1ccccc1)NCc1ccccc1`?
DT40 TDP1 no CPT: 0.0%; HT1080 IDH1KD tx: 10.9%; IL-1B inflam inh: -7.7; HT1080-NT tox: -16.5%; DT40 TDP1 CPT: 1.4%

Results for COc1ccc(NC(=S)N2CCN(Cc3ccco3)CC2)c(OC)c1 ?
DT40 TDP1 no CPT: 13µM*; HT1080 IDH1KD tx: -3.9%; IL-1B inflam inh: 0.0; HT1080-NT tox: -1.0%; DT40 TDP1 CPT: inconclusive

What do the screens show for `COC(=O)[C@@]1(Cc2ccccc2)[C@H]2C(=O)N(C)C(=O)[C@H]2[C@H]2CN=C(SCC(=O)c3ccccc3)N21`?
DT40 TDP1 no CPT: inconclusive; HT1080 IDH1KD tx: -11.6%; IL-1B inflam inh: 3.0; HT1080-NT tox: -12.1%; DT40 TDP1 CPT: -4.4%

What do the screens show for `COc1ccc(-c2nc(-c3ccccc3)nc(N3CCN(C)CC3)c2C#N)cc1`?
DT40 TDP1 no CPT: inconclusive; HT1080 IDH1KD tx: 0.0%; IL-1B inflam inh: -20.6; HT1080-NT tox: 4.5%; DT40 TDP1 CPT: inconclusive

What do the screens show for `O=C(Nc1ccc2nc(-c3cccs3)[nH]c2c1)c1cccs1`?
DT40 TDP1 no CPT: 23.1µM*; HT1080 IDH1KD tx: inconclusive; IL-1B inflam inh: -16.0; HT1080-NT tox: inconclusive; DT40 TDP1 CPT: inconclusive

What do the screens show for `Cn1c(NCc2ccccc2F)nc2cc(-c3cccc(Cl)c3)sc2c1=O`?
DT40 TDP1 no CPT: 20.6µM*; HT1080 IDH1KD tx: -1.5%; IL-1B inflam inh: -0.7; HT1080-NT tox: 29.7%; DT40 TDP1 CPT: 14.6µM*

What do the screens show for `O=C(N/N=C/C(Cl)=C\c1ccccc1)c1cccs1`?
DT40 TDP1 no CPT: 9.2µM*; HT1080 IDH1KD tx: inconclusive; IL-1B inflam inh: -6.2; HT1080-NT tox: 4.7%; DT40 TDP1 CPT: inconclusive

Results for C=CCN1CCN(C(c2cccc(OC)c2OC)c2nnnn2CCC(C)C)CC1 (stereo unspecified) ?
DT40 TDP1 no CPT: 23.1µM*; HT1080 IDH1KD tx: 4.2%; IL-1B inflam inh: 6.1; HT1080-NT tox: 8.3%; DT40 TDP1 CPT: 25.9µM*

What do the screens show for `CCOc1ccccc1NS(=O)(=O)c1ccc2c(c1)oc(=O)n2C`?
DT40 TDP1 no CPT: -18.6%; DT40 TDP1 CPT: -19.9%

Results for CCOc1ccccc1NC(=O)Cn1c(=O)n(CC(=O)NCc2ccccc2Cl)c(=O)c2sccc21 ?
DT40 TDP1 no CPT: 9.2µM*; DT40 TDP1 CPT: 8.2µM*

Results for CCOc1ccc(-n2nnc3c(=O)n(CC(=O)NCc4ccco4)cnc32)cc1 ?
DT40 TDP1 no CPT: 0.4%; HT1080 IDH1KD tx: -0.1%; IL-1B inflam inh: -0.4; HT1080-NT tox: 11.1%; DT40 TDP1 CPT: -21.7%

How did Cc1cccc(/C=N/NC(=O)c2cc(-c3cccnc3)nc3c2c(C)nn3-c2ccccc2)c1 do in these assays?
DT40 TDP1 no CPT: 23.1µM*; HT1080 IDH1KD tx: 9.3%; IL-1B inflam inh: -13.1; HT1080-NT tox: 17.0%; DT40 TDP1 CPT: inconclusive

How did COc1ccc(NC(=O)CC2SC(N3CCCC3)=NC2=O)cc1Cl (stereo unspecified) do in these assays?
DT40 TDP1 no CPT: inconclusive; HT1080 IDH1KD tx: -1.8%; IL-1B inflam inh: 35.3; HT1080-NT tox: -7.4%; DT40 TDP1 CPT: -21.0%
